Results reported in PubChem BioAssay AID1159580 (chemical genetic matrix, 2015).
Where “and” joins values, the source holds several entries; their conditions need not be identical. Equal entries are not always repeated. Among all 5,500 compounds or so, about 2,000 (36%) were called active. Inconclusive results (about 18%) are left out. Rule as the data show it: active = normalized growth mostly below about 0.91 (no sharp cut-off); inconclusive = no clear call, values can overlap the other calls; inactive = mostly above about 0.92. Some of the results follow.

Assay: chemical genetic growth profiling, strain panel (AID 1159580);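 also: tested at 20 µM; growth read once vehicle control cultures reached saturation at 30 °C; 1 = growth at the plate median or of vehicle wells; lower values mean less growth of the strain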
Conditions: S. cerevisiae deletion strains, growth OD

Structure (SMILES): COc1c(C)c2c(c(O)c1C/C=C(\C)CCC(=O)O)C(=O)OC2
- normalized growth (locus YAL013W, strain DEP1, stronger effect = lower value): 0.84 (active)
- normalized growth (locus YAL021C, strain ccr4, stronger effect = lower value): 0.556 (active)
- normalized growth (locus YAL026C, strain drs2, stronger effect = lower value): 0.323 (active)
- normalized growth (locus YAL030W, strain snc1, stronger effect = lower value): 0.621 (active)
- normalized growth (locus YBL061C, strain skt5, stronger effect = lower value): 0.712 (active)
- normalized growth (locus YBR009C, strain hhf1, stronger effect = lower value): 0.417 (active)
- normalized growth (locus YBR021W, strain FUR4, stronger effect = lower value): 1.07 (inactive)
- normalized growth (locus YBR023C, strain chs3, stronger effect = lower value): 0.602 (active)
- normalized growth (locus YBR171W, strain sec66, stronger effect = lower value): 0.945 (inactive)
- normalized growth (locus YBR229C, strain ROT2, stronger effect = lower value): 0.973 (inactive)
- normalized growth (locus YBR231C, strain swc5, stronger effect = lower value): 0.386 (active)
- normalized growth (locus YBR279W, strain paf1, stronger effect = lower value): 0.613 (active)
- normalized growth (locus YCL011C, strain gbp2, stronger effect = lower value): 0.47 (active)
- normalized growth (locus YCL016C, strain dcc1, stronger effect = lower value): 0.518 (active)
- normalized growth (locus YCL029C, strain bik1, stronger effect = lower value): 0.723 (active)
- normalized growth (locus YCL069W, strain vba3, stronger effect = lower value): 0.395 (active)
- normalized growth (locus YCR088W, strain abp1, stronger effect = lower value): 0.508 (active)
- normalized growth (locus YDL005C, strain med2, stronger effect = lower value): 0.915 (inactive)
- normalized growth (locus YDL035C, strain GPR1, stronger effect = lower value): 0.789 (active)
- normalized growth (locus YDL040C, strain nat1, stronger effect = lower value): 0.758 (active)
- normalized growth (locus YDL074C, strain BRE1, stronger effect = lower value): 0.498 (active)
- normalized growth (locus YDL101C, strain DUN1, stronger effect = lower value): 0.95 (inactive)
- normalized growth (locus YDL134C, strain PPH21, stronger effect = lower value): 0.876 (active)
- normalized growth (locus YDL185W, strain tfp1, stronger effect = lower value): 0.185 (active)
- normalized growth (locus YDL192W, strain arf1, stronger effect = lower value): 0.737 (active)
- normalized growth (locus YDR001C, strain nth1, stronger effect = lower value): 0.604 (active)
- normalized growth (locus YDR069C, strain doa4, stronger effect = lower value): 0.713 (active)
- normalized growth (locus YDR101C, strain arx1, stronger effect = lower value): 0.668 (active)
- normalized growth (locus YDR137W, strain rgp1, stronger effect = lower value): 0.345 (active)
- normalized growth (locus YDR150W, strain NUM1, stronger effect = lower value): 0.997 (inactive)
- normalized growth (locus YDR159W, strain sac3, stronger effect = lower value): 0.401 (active)
- normalized growth (locus YDR162C, strain NBP2, stronger effect = lower value): 0.77 (active)
- normalized growth (locus YDR195W, strain ref2): 1.09 (inactive)
- normalized growth (locus YDR297W, strain sur2, stronger effect = lower value): 0.664 (active)
- normalized growth (locus YDR318W, strain mcm21, stronger effect = lower value): 0.625 (active)
- normalized growth (locus YDR334W, strain swr1, stronger effect = lower value): 0.341 (active)
- normalized growth (locus YDR335W, strain msn5, stronger effect = lower value): 0.549 (active)
- normalized growth (locus YDR388W, stronger effect = lower value): 0.75 (active)
- normalized growth (locus YDR392W, strain spt3, stronger effect = lower value): 0.0934 (active)
- normalized growth (locus YDR502C, strain sam2, stronger effect = lower value): 0.666 (active)
- normalized growth (locus YEL003W, strain gim4, stronger effect = lower value): 0.539 (active)
- normalized growth (locus YEL037C, strain rad23, stronger effect = lower value): 0.451 (active)
- normalized growth (locus YEL061C, strain CIN8 (second series), stronger effect = lower value): 0.368 (active)
- normalized growth (locus YEL061C, strain CIN8, stronger effect = lower value): 0.863 (active)
- normalized growth (locus YER015W, strain faa2, stronger effect = lower value): 0.667 (active)
- normalized growth (locus YER016W, strain bim1, stronger effect = lower value): 0.761 (active)
- normalized growth (locus YER110C, stronger effect = lower value): 1.02 (inactive)
- normalized growth (locus YER111C, strain swi4, stronger effect = lower value): 0.662 (active)
- normalized growth (locus YER155C, strain BEM2 (second series), stronger effect = lower value): 0.363 (active)
- normalized growth (locus YER155C, strain BEM2, stronger effect = lower value): 0.781 (active)
- normalized growth (locus YER167W, strain BCK2, stronger effect = lower value): 0.582 (active)
- normalized growth (locus YFR010W, strain ubp6, stronger effect = lower value): 0.384 (active)
- normalized growth (locus YGL078C, strain dbp3, stronger effect = lower value): 0.349 (active)
- normalized growth (locus YGL086W, strain mad1, stronger effect = lower value): 0.759 (active)
- normalized growth (locus YGL167C, strain pmr1, stronger effect = lower value): 0.666 (active)
- normalized growth (locus YGL173C, strain kem1, stronger effect = lower value): 0.82 (active)
- normalized growth (locus YGL227W, strain vid30, stronger effect = lower value): 0.494 (active)
- normalized growth (locus YGL240W, strain doc1, stronger effect = lower value): 0.95 (inactive)
- normalized growth (locus YGL248W, strain PDE1, stronger effect = lower value): 0.861 (active)
- normalized growth (locus YGL253W, strain hxk2, stronger effect = lower value): 0.437 (active)
- normalized growth (locus YGR078C, strain PAC10, stronger effect = lower value): 0.808 (active)
- normalized growth (locus YGR135W, strain pre9, stronger effect = lower value): 0.874 (active)
- normalized growth (locus YGR229C, strain SMI1, stronger effect = lower value): 0.608 (active)
- normalized growth (locus YGR252W, strain gcn5, stronger effect = lower value): 1.01 (inactive)
- normalized growth (locus YHR013C, strain ard1, stronger effect = lower value): 0.533 (active)
- normalized growth (locus YHR027C, strain rpn1, stronger effect = lower value): 0.699 (active)
- normalized growth (locus YHR030C, strain SLT2, stronger effect = lower value): 0.974 (inactive) and 0.154 (active)
- normalized growth (locus YHR079C, strain IRE1 (second series), stronger effect = lower value): 0.536 (active)
- normalized growth (locus YHR079C, strain IRE1, stronger effect = lower value): 0.165 (active)
- normalized growth (locus YHR094C, strain hxt1, stronger effect = lower value): 0.734 (active)
- normalized growth (locus YHR129C, strain ARP1, stronger effect = lower value): 0.869 (active)
- normalized growth (locus YHR142W, strain chs7, stronger effect = lower value): 0.33 (active)
- normalized growth (locus YHR200W, strain rpn10, stronger effect = lower value): 0.889 (active)
- normalized growth (locus YIL066C, strain RNR3, stronger effect = lower value): 0.835 (active)
- normalized growth (locus YIL073C, strain SPO22, stronger effect = lower value): 0.794 (inactive)
- normalized growth (locus YIL125W, strain kgd1, stronger effect = lower value): 0.238 (active)
- normalized growth (locus YIR030C, strain dcg1, stronger effect = lower value): 0.745 (active)
- normalized growth (locus YJL092W, strain hpr5, stronger effect = lower value): 0.505 (active)
- normalized growth (locus YJL095W, strain BCK1 (second series), stronger effect = lower value): 0.714 (active)
- normalized growth (locus YJL095W, strain BCK1, stronger effect = lower value): 0.755 (active) and 0.169 (active)
- normalized growth (locus YJL115W, strain asf1, stronger effect = lower value): 0.593 (active)
- normalized growth (locus YJL129C, strain trk1, stronger effect = lower value): 0.686 (active)
- normalized growth (locus YJL134W, strain LCB3, stronger effect = lower value): 0.976 (inactive)
- normalized growth (locus YJL154C, strain vps35, stronger effect = lower value): 0.596 (active)
- normalized growth (locus YJL164C, strain tpk1, stronger effect = lower value): 0.469 (active)
- normalized growth (locus YJL166W, strain qcr8, stronger effect = lower value): 0.641 (active)
- normalized growth (locus YJL168C, strain set2, stronger effect = lower value): 0.979 (inactive)
- normalized growth (locus YJL187C, strain SWE1 (second series), stronger effect = lower value): 0.749 (active)
- normalized growth (locus YJR043C, strain POL32, stronger effect = lower value): 0.906 (inactive)
- normalized growth (locus YJR066W, strain TOR1, stronger effect = lower value): 0.0708 (active)
- normalized growth (locus YJR075W, strain HOC1, stronger effect = lower value): 0.772 (active)
